Laboratory results as given in PubChem BioAssay AID651860 (Broad Institute, 2012).
Measured potencies and affinities stand elsewhere. Values without a mark were called inactive. The source made the active and inactive calls.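 How the source made its calls: active means compounds lowering HepG2 cell ATP luminescence with a fitted half-maximal concentration at most twice the top tested dose; inconclusive means flat fit with 30 to 70 percent signal loss, or poor fit; inactive means the rest.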

Assay: liver cell line viability loss – HepG2, luminescence plate reader, powder samples, set 2, cytotoxicity control, dose response (AID 651860)
Conditions: CellTiter-Glo ATP luminescence, 48 h; series mostly up to 26 µM; activity change, negative = cytotoxic: at the top concentration

| SMILES | activity change, negative = cytotoxic [%] | outcome |
| --- | --- | --- |
| O=C(NCCc1ccccc1)c1ccccc1C(=O)NC[C@@H]1c2ccccc2CCN1C(=O)C1CCCCC1C(=O)O (some centres undefined) | 3.84 |  |
| COC(=O)[C@H]1CCCC[C@H]1C(=O)N1CCc2ccccc2[C@H]1CN1C(=O)c2ccccc2C1=O | 7.57 |  |
| CC(=O)Nc1cc(NS(=O)(=O)c2c(C)cc(C)cc2C)c2ccccc2c1O | 7.31 |  |
| CC(C)OC(=O)C(C(=O)C(F)(F)F)c1cc(NS(=O)(=O)c2ccccc2)c2ccccc2c1O (centres undefined) | -11.9 |  |
| O=C(O)[C@H]1CCCC[C@H]1C(=O)N1CCc2ccccc2C1CCN1C(=O)c2ccccc2C1=O (some centres undefined) | 3.26 |  |
| O=C(O)CCC(=O)N1CCc2ccccc2C1CN1C(=O)c2ccccc2C1=O (centres undefined) | 2.6 |  |
| Cc1cc(C)c(S(=O)(=O)Nc2ncnc3ccccc23)c(C)c1 | -15.3 |  |
| O=C(O)C1CCCCC1C(=O)N1CCc2ccccc2[C@H]1C(=O)NC12CC3CC(CC(C3)C1)C2 (some centres undefined) | -5.48 |  |
| O=C1c2ccccc2C(=O)N1CC1=NCCc2ccccc21 | -3.12 |  |
| Cc1cc(C)c(S(=O)(=O)Nc2cc(C(C(=O)OCc3ccccc3)C(=O)OCc3ccccc3)c(O)c3ccccc23)c(C)c1 | -14.8 |  |
| CCOC(=O)C(C(=O)OCC)c1cc(CNS(=O)(=O)c2ccc(C)cc2C)c2ccccc2n1 | -9.04 |  |
| O=C(O)[C@H]1CCCC[C@H]1C(=O)N1CCC2=C(CCCC2)C1CN1C(=O)c2ccccc2C1=O (some centres undefined) |  | inactive |
| O=C(O)C1CCCCC1C(=O)N1CCc2ccccc2C1CN1Cc2ccccc2C1=O (centres undefined) | -6.56 |  |
| CC(C)CNc1nc(NS(=O)(=O)c2ccccc2)c2ccccc2n1 | -10.5 |  |
| CCOC(=O)C(C(=O)OCC)c1nc(NS(=O)(=O)c2c(C)cc(C)cc2C)c2ccccc2n1 | 2.58 |  |
| COc1ccccc1CCNC(=O)[C@@H]1c2ccccc2CCN1C(=O)C1CCCCC1C(=O)O (some centres undefined) |  | inactive |
| O=C(O)C1CCCCC1C(=O)N1CCCCC1CN1C(=O)c2ccccc2C1=O (centres undefined) | -10.9 |  |

| SMILES | activity change, negative = cytotoxic [%] | outcome |
| --- | --- | --- |
| Cc1ccccc1S(=O)(=O)Nc1cc(C(C(=O)OC(C)C)C(=O)C(F)(F)F)c(O)c2ccccc12 (centres undefined) | -6.55 |  |
| CCOC(=O)Cc1nc(NS(=O)(=O)c2c(C)cc(C)cc2C)c2ccccc2n1 | 2.6 |  |
| Cc1ccc(S(=O)(=O)NNc2nc(C(C(=O)OC(C)C)C(=O)C(F)(F)F)nc3ccccc23)cc1 (centres undefined) | -2.36 |  |
| COC(=O)[C@@H]1CCCC[C@@H]1C(=O)N1CCc2ccccc2[C@@H]1CN1C(=O)c2ccccc2C1=O | -17.5 |  |
| O=C(NC[C@@H]1c2ccccc2CCN1C(=O)[C@@H]1CCCC[C@@H]1C(=O)O)c1ccccc1CO | -0.395 |  |
| O=C1c2ccccc2C(=O)N1C[C@H]1NCCc2ccccc21 | 12.9 |  |
| O=C(O)C1CCCCC1C(=O)N1CCc2ccccc2C1c1ccccc1 (centres undefined) | -2.51 |  |
| O=C(O)[C@H]1CCCC[C@H]1C(=O)N1CCc2ccccc2[C@H]1CNc1nc(Cl)nc2ccccc12 | -2.48 |  |
| Cc1cc(C)c(S(=O)(=O)Nc2nc(NCCO)nc3ccccc23)c(C)c1 | -0.961 |  |
| O=C(O)c1ccccc1C(=O)NC[C@@H]1c2ccccc2CCN1C(=O)[C@@H]1CCCC[C@@H]1C(=O)O | 1 |  |
| COC(=O)C1CCCCC1C(=O)N1CCc2ccccc2C1CN1C(=O)c2ccccc2C1=O (centres undefined) | -1.95 |  |
| O=C1c2ccccc2C(=O)N1C[C@@H]1c2ccccc2CCN1C(=O)OCc1ccccc1 | 1.85 |  |
| O=C(O)Cc1ccccc1C(=O)N1CCc2ccccc2[C@H]1CN1C(=O)c2ccccc2C1=O | -3.12 |  |
| O=C(O)[C@H]1CCCC[C@H]1C(=O)N1CCc2ccccc2[C@H]1CNS(=O)(=O)c1ccccc1 | -11 |  |
| O=C(NC[C@@H]1c2ccccc2CCN1C(=O)[C@@H]1CCCC[C@@H]1C(=O)O)c1ccc(CN2CCOCC2)cc1 | -12.1 |  |
| COC(=O)C(C(=O)OC)c1cc(NS(=O)(=O)c2c(C)cc(C)cc2C)c2ccccc2c1O | -3.99 |  |
| NC(=O)c1ccccc1C(=O)NC[C@@H]1c2ccccc2CCN1C(=O)[C@@H]1CCCC[C@@H]1C(=O)O | -1.73 |  |
